Experimental data as given in PubChem BioAssay (NCI).
Compounds without any hit were thinned out: in the full panel of roughly 79,000, 15% have a hit. Active and inactive are the calls of the source. Cut-off read from the data, not from the text of the source: active = growth inhibition above about 70%; inactive = the rest.

Columns and labels:
[1] = NCI Yeast Anticancer Drug Screen. Data for the rad14 strain (AID 159);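 note: 0% = growth of vehicle-treated control cultures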; details: S. cerevisiae rad14 strain growth inhibition, stronger effect = higher value
Outline: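 Here, inhibition of yeast growth was measured after compound exposure, using a strain with a genetic defect in DNA damage repair and vehicle-treated cultures as the reference.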

[2] = NCI Yeast Anticancer Drug Screen. Data for the sgs1 mgt1 strain (AID 161);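 note: 0% = growth of cultures given vehicle only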; details: S. cerevisiae sgs1 mgt1 strain, stronger effect = higher value
Outline: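 This yeast growth screen uses a strain with defined DNA-repair lesions; compound-treated growth is compared with vehicle-treated growth.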

[3] = NCI Yeast Anticancer Drug Screen. Data for the CLN2oe strain (AID 163);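 note: 0% = growth of vehicle-only control cultures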; details: S. cerevisiae CLN2oe strain, stronger effect = higher value
Outline: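 Compounds are applied to yeast harbouring a defined cell-cycle control change; reduced growth compared with vehicle-treated controls gives the value.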

[4] = NCI Yeast Anticancer Drug Screen. Data for the cln2 rad14 strain (AID 165);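 note: 0% = growth equal to vehicle treated cultures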; details: S. cerevisiae cln2 rad14 strain, stronger effect = higher value
Outline: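 Readout is yeast growth inhibition versus vehicle-treated controls, using a strain with cln2 and rad14 alterations exposed to compound.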

[5] = NCI Yeast Anticancer Drug Screen. Data for the bub3 strain (AID 167); details: S. cerevisiae bub3 mutant strain, stronger effect = higher value
Outline: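 Whole-cell yeast assay. The mutant strain was incubated with compounds, and growth inhibition was determined by comparison with vehicle-treated cells.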

[6] = NCI Yeast Anticancer Drug Screen. Data for the wt2 strain (AID 169);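 note: 0% = growth of vehicle-treated yeast cultures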; details: S. cerevisiae wt2 strain growth inhibition, stronger effect = higher value
Outline: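 Against vehicle-treated controls, the growth of yeast exposed to each compound was compared, and the inhibition was recorded.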

[7] = NCI Yeast Anticancer Drug Screen. Data for the mlh1 strain (AID 171);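 note: 0% = growth of vehicle-treated control cultures of the same strain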; details: S. cerevisiae mlh1 strain growth inhibition, stronger effect = higher value
Outline: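 Measured: yeast growth. Reference: vehicle-treated controls. Organism: strain with a defined alteration affecting DNA damage repair or cell cycle control, treated with compound.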

[8] = NCI Yeast Anticancer Drug Screen. Data for the sgs1 strain (AID 173);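 note: 0% = growth of vehicle-only control cultures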; details: S. cerevisiae sgs1 mutant, stronger effect = higher value
Outline: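 Each compound was added to cultures of the altered yeast strain. Growth was recorded, and inhibition was derived by comparison with vehicle controls.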

[9] = NCI Yeast Anticancer Drug Screen. Data for the mlh1 rad18 strain (AID 175); details: S. cerevisiae mlh1 rad18 strain growth inhibition, stronger effect = higher value
Outline: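 Genetically defined yeast (DNA repair-deficient) exposed to compounds; growth inhibition determined relative to vehicle.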

[10] = NCI Yeast Anticancer Drug Screen. Data for the rad18 strain (AID 177); details: S. cerevisiae rad18 mutant growth inhibition, stronger effect = higher value
Outline: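 Vehicle-treated cultures served as the baseline for scoring compound-induced growth inhibition in DNA-repair-mutant yeast.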

[11] = NCI Yeast Anticancer Drug Screen. Data for the rad52 strain (AID 147);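 note: 0% = growth of vehicle-treated control cultures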; details: S. cerevisiae rad52 mutant growth inhibition, stronger effect = higher value
Outline: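 The repair-mutant yeast strain was incubated with compounds, then growth was read and inhibition derived relative to vehicle.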

[12] = NCI Yeast Anticancer Drug Screen. Data for the mgt1 strain (AID 153); details: S. cerevisiae mgt1 mutant growth inhibition, stronger effect = higher value
Outline: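 Vehicle-normalized growth inhibition is determined in mgt1 yeast, a strain selected for a defined alteration in DNA repair or cell cycle control.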

[13] = NCI Yeast Anticancer Drug Screen. Data for the rad50 strain (AID 155);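 note: 0% = growth of vehicle-only cultures of the same strain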; details: S. cerevisiae rad50 strain growth inhibition, stronger effect = higher value
Outline: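 Growth of the mutant yeast was measured after compound exposure and referenced to vehicle-treated cultures.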

[14] = NCI Yeast Anticancer Drug Screen. Data for the mec2-1 strain (AID 157); details: S. cerevisiae mec2-1 strain, stronger effect = higher value
Outline: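 Mutant yeast (mec2-1) grown with compound; growth inhibition relative to vehicle control reported.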

[15] = NCI Yeast Anticancer Drug Screen. Data for the wt1 strain (AID 149);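 note: 0% = growth of vehicle-treated wt1 cultures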; details: S. cerevisiae wt1 strain (SPY 50644) growth inhibition, stronger effect = higher value
Outline: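 Measured: growth of wt1 yeast under compound versus vehicle treatment, reported as inhibition.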

[16] = at 5.0 µM (retest, dose inferred, filed as 0.5)
[17] = at 50.0 µM (retest, dose inferred, filed as 5.0)

Measured: growth inhibition

Nc1ccc(F)cc1S
inactive: [2]; [16] 31% | [3]; at 1.2 µM -70% | [3]; at 3.7 µM -50% | [3]; at 11.0 µM -24% | [3]; at 33.0 µM 43% | [4]; [16] 46% | [5]; at 1.2 µM -33% | [5]; at 3.7 µM -15% | [5]; [16] 61% | [5]; at 11.0 µM 18% | [6]; at 1.2 µM 4% | [6]; at 3.7 µM -8% | [6]; at 11.0 µM 56% | [7]; at 1.2 µM -20% | [7]; at 3.7 µM -19% | [7]; at 11.0 µM 2% | [8]; at 1.2 µM -16% | [8]; at 3.7 µM -24% | [8]; at 11.0 µM -14% | [8]; at 33.0 µM 46% | [9]; [16] 15% | [10]; at 1.2 µM -28% | [10]; at 3.7 µM -30% | [10]; at 11.0 µM 1%
active: [1]; at 100.0 µM 97% | [2]; [17] 100% | [2]; at 50.0 µM 80.5% | [3]; at 100.0 µM 94% | [4]; [17] 88% | [4]; at 50.0 µM 85.4% | [5]; at 33.0 µM 73% | [5]; [17] 99% | [5]; at 50.0 µM 87.5% | [5]; at 100.0 µM 98% | [6]; at 33.0 µM 95% | [6]; at 100.0 µM 98% | [7]; at 33.0 µM 83% | [7]; at 100.0 µM 98% | [8]; at 100.0 µM 97% | [9]; [17] 76% | [9]; at 50.0 µM 89.3% | [10]; at 33.0 µM 71% | [10]; at 100.0 µM 97%

Cc1c(-c2ccccn2)ccc2ccccc12
inactive: [11]; at 1.2 µM -2% | [11]; at 3.7 µM -1% | [11]; at 11.0 µM 0% | [11]; at 33.0 µM 2% | [11]; at 100.0 µM 46% | [12]; at 1.2 µM 0% | [12]; at 3.7 µM -1% | [12]; at 11.0 µM -3% | [12]; at 33.0 µM 0% | [13]; at 1.2 µM 6% | [13]; at 3.7 µM 37% | [13]; [16] 1% | [13]; at 11.0 µM 44% | [13]; at 33.0 µM 15% | [13]; [17] 15% | [13]; at 50.0 µM 21.8% | [14]; at 1.2 µM -1% | [14]; at 3.7 µM 0% | [14]; [16] 1% | [14]; at 11.0 µM 1% | [14]; at 33.0 µM -1% | [14]; [17] 15% | [14]; at 50.0 µM 44.5% | [14]; at 100.0 µM 50% | [1]; at 1.2 µM 0% | [1]; at 3.7 µM 0% | [1]; at 11.0 µM 1% | [1]; at 33.0 µM 6% | [1]; at 100.0 µM 43% | [2]; [16] -2% | [2]; [17] 46% | [4]; [16] 1% | [4]; [17] 3% | [4]; at 50.0 µM 25.4% | [5]; at 1.2 µM 3% | [5]; at 3.7 µM 7% | [5]; [16] 18% | [5]; at 11.0 µM 24% | [6]; at 1.2 µM -2% | [6]; at 3.7 µM 7% | [6]; at 11.0 µM -4% | [6]; at 33.0 µM -3% | [6]; at 100.0 µM 43% | [7]; at 1.2 µM 0% | [7]; at 3.7 µM -1% | [7]; at 11.0 µM -76% | [7]; at 33.0 µM 0% | [7]; at 100.0 µM 39% | [8]; at 1.2 µM -2% | [8]; at 3.7 µM -1% | [8]; at 11.0 µM 1% | [8]; at 33.0 µM 24% | [9]; [16] -1% | [9]; [17] 20% | [9]; at 50.0 µM 59.8% | [10]; at 1.2 µM -1% | [10]; at 3.7 µM 2% | [10]; at 11.0 µM 6% | [10]; at 33.0 µM 13% | [10]; at 100.0 µM 67%
active: [12]; at 100.0 µM 88% | [13]; at 100.0 µM 73% | [2]; at 50.0 µM 80.8% | [5]; at 33.0 µM 70% | [5]; [17] 90% | [5]; at 50.0 µM 94.2% | [5]; at 100.0 µM 96% | [8]; at 100.0 µM 83%

CCCCN(CCCC)C(=O)/C=C/c1ccccc1
active: [15]; at 100.0 µM 82% | [13]; [17] 84% | [13]; at 50.0 µM 93.3% | [13]; at 100.0 µM 89% | [14]; [17] 85% | [14]; at 50.0 µM 92.2% | [14]; at 100.0 µM 79% | [2]; [17] 92% | [2]; at 50.0 µM 92.2% | [5]; [17] 76% | [5]; at 50.0 µM 74.2% | [5]; at 100.0 µM 70% | [6]; at 100.0 µM 97% | [7]; at 100.0 µM 85% | [8]; at 100.0 µM 87% | [9]; [17] 88% | [9]; at 50.0 µM 81.2%
inactive: [15]; at 1.2 µM 0% | [15]; at 3.7 µM 3% | [15]; at 11.0 µM 11% | [15]; at 33.0 µM 10% | [12]; at 1.2 µM -4% | [12]; at 3.7 µM -9% | [12]; at 11.0 µM -5% | [12]; at 33.0 µM -1% | [12]; at 100.0 µM 48% | [13]; at 1.2 µM -15% | [13]; at 3.7 µM -12% | [13]; [16] 5% | [13]; at 11.0 µM -10% | [13]; at 33.0 µM 15% | [14]; at 1.2 µM -5% | [14]; at 3.7 µM -5% | [14]; [16] -1% | [14]; at 11.0 µM -6% | [14]; at 33.0 µM -4% | [2]; [16] 4% | [3]; at 1.2 µM -9% | [3]; at 3.7 µM -6% | [3]; at 11.0 µM -23% | [3]; at 33.0 µM -9% | [3]; at 100.0 µM 43% | [4]; [16] 7% | [4]; [17] 20% | [4]; at 50.0 µM 68% | [5]; at 1.2 µM -2% | [5]; at 3.7 µM 10% | [5]; [16] 18% | [5]; at 11.0 µM 21% | [5]; at 33.0 µM 33% | [6]; at 1.2 µM 6% | [6]; at 3.7 µM -4% | [6]; at 11.0 µM 12% | [6]; at 33.0 µM 47% | [7]; at 1.2 µM -9% | [7]; at 3.7 µM -4% | [7]; at 11.0 µM -5% | [7]; at 33.0 µM 18% | [8]; at 1.2 µM -17% | [8]; at 3.7 µM -6% | [8]; at 11.0 µM 8% | [8]; at 33.0 µM 33% | [9]; [16] -3% | [10]; at 1.2 µM -6% | [10]; at 3.7 µM -9% | [10]; at 11.0 µM -3% | [10]; at 33.0 µM 4% | [10]; at 100.0 µM 61%
